Structures can show the parent of a compound that is named as a salt.
Legend:
Settings in all cases: compound concentration in added solution (µM; 5 µl added to 20 µl cells): 10; 18 h
[1] = test system: A431; test: LBPA endosome anti-LBPA integrated intensity (sum per cell), Z-score; higher = more LBPA staining
In short: (§1)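 In duplicate 384-well imaging plates, 3,500 HeLa MZ or A431 cells in 20 µl per well were seeded onto 5 µl of 10 µM compound solution. The cells were incubated for 18 h, fixed in 4% PFA and stained with 6C4 anti-LBPA antibody, filipin, propidium iodide and CellTracker green before four 20× images were acquired per well. Values are AcuityXpress-normalised Z-scores of per-cell integrated LBPA or filipin intensity, obtained by MetaXpress segmentation over the whole cell or in LBPA endosomes.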

[2] = test system: HeLa MZ; test: as above
In short: as §1

[3] = test system: A431; test: whole-cell filipin (free cholesterol) integrated intensity, Z-score; higher = more cholesterol staining
In short: as §1

[4] = test system: HeLa MZ; test: as above
In short: as §1

[5] = test system: A431; test: filipin (cholesterol) integrated intensity within LBPA endosomes, Z-score; higher = more cholesterol in LBPA endosomes
In short: as §1

[6] = test system: HeLa MZ; test: as above
In short: as §1

Row | Structure (SMILES) | LBPA endosome anti-LBPA integrated intensity (z-score) [1] | LBPA endosome anti-LBPA integrated intensity (z-score) [2] | whole-cell filipin (z-score) [3] | whole-cell filipin (z-score) [4] | filipin (z-score) [5] | filipin (z-score) [6]
1 | CCN(CC)CCNC(=O)c1cc(Cl)c(N)cc1OC [Metoclopramide monohydrochloride] | -0.305 | 1.1 | -0.595 | -0.234 | -0.404 | 0.279
2 | C[C@@]1(O)CCOC(=O)C1 [Mevalonic-D, L acid lactone] | -0.324 | -0.057 | -0.441 | 0.0668 | -0.408 | -0.457
3 | O=C1OC(CN2CCOCC2)CN1/N=C/c1ccc([N+](=O)[O-])o1 (configuration not stated) [Furaltadone hydrochloride] | -0.539 | -0.499 | -0.319 | -0.322 | -0.493 | -0.666
4 | CC(C)C(=O)c1c(C(C)C)nn2ccccc12 [Ibudilast] | -0.434 | -0.686 | 0.153 | -0.112 | -0.402 | -0.704
5 | NC(=O)N1c2ccccc2C=Cc2ccccc21 [Carbamazepine] | -0.439 | -0.106 | -0.553 | -0.708 | -0.587 | -0.687
6 | Cc1ccsc1/C=C/C1=NCCCN1C [Morantel tartrate] | -0.53 | -0.0789 | -1.09 | -0.906 | -0.593 | -0.756
7 | CN(C)C(=O)C(CCN1CCC(O)(c2ccc(Cl)cc2)CC1)(c1ccccc1)c1ccccc1 [Loperamide hydrochloride] | 2.04 | 1.35 | 0.703 | 1.87 | 3.45 | 3.57
8 | CO/N=C(\C(=O)N[C@@H]1C(=O)N2C(C(=O)O)=C(COC(N)=O)CS[C@H]12)c1ccco1 [Cefuroxime sodium salt] | -0.467 | -0.812 | -0.402 | 0.0343 | -0.419 | -0.472
9 | Cc1cc(=O)n(-c2ccccc2)n1C [Antipyrine] | -0.333 | -0.475 | -0.316 | -0.0627 | -0.425 | -0.342
10 | COc1cc2ncnc(Nc3ccc(F)c(Cl)c3)c2cc1OCCCN1CCOCC1 [Gefitinib] | 3.94 | 2.43 | 0.816 | 0.788 | 2.49 | 2.83
11 | CNCCc1ccccn1 [Betahistine mesylate] | -0.418 | -0.427 | -0.443 | -0.285 | -0.457 | -0.6
12 | CC(C)NC[C@H](O)COc1ccc(CC(N)=O)cc1 [(S)-(-)-Atenolol] | -0.484 | 0.0669 | -0.593 | -0.509 | -0.513 | -0.661
13 | CC(C)(C)C(=O)OCOC(=O)[C@@H]1N2C(=O)[C@@H](NC(=O)[C@H](N)c3ccccc3)[C@H]2SC1(C)C [Pivampicillin] | -0.161 | 0.0846 | 0.0929 | -0.0816 | -0.266 | -0.41
14 | CC(C)(C)NC[C@H](O)COc1cccc2c1CCCC2=O [(-) -Levobunolol hydrochloride] | -0.264 | 1.1 | -0.125 | -0.19 | -0.327 | 0.118
15 | O=C(O)c1ccccc1OP(=O)(O)O [Fosfosal] | -0.256 | 0.942 | -0.159 | 0.251 | -0.274 | -0.0166
16 | NC(CO)C(=O)NNCc1ccc(O)c(O)c1O (configuration not stated) [Benserazide hydrochloride] | -0.379 | 0.144 | -0.376 | -0.254 | -0.42 | -0.5
17 | CC(C)(C)NCC(O)COc1cccc2c1CC(O)C(O)C2 (configuration not stated) [Nadolol] | -0.438 | 0.289 | -0.0909 | 0.44 | -0.44 | -0.157
18 | CN[C@@H]1[C@@H](O)[C@@H](O[C@@H]2[C@@H](O)[C@H](O[C@H]3OC(CN)=CC[C@H]3N)[C@@H](N)C[C@H]2N)OC[C@]1(C)O [Sisomicin sulfate] | -0.541 | -0.481 | -0.622 | -0.546 | -0.517 | -0.45
19 | Cc1cn([C@H]2C[C@H](N=[N+]=[N-])[C@@H](CO)O2)c(=O)[nH]c1=O [Zidovudine, AZT] | -0.815 | -0.853 | -0.904 | 0.114 | -0.643 | -0.555
20 | Cc1nccn1CC1CCc2c(c3ccccc3n2C)C1=O (configuration not stated) [Ondansetron Hydrochloride] | 0.526 | 1.23 | -0.22 | 0.362 | -0.149 | 0.186
21 | CC(=O)N[C@@H](CC(C)C)C(=O)O [N-Acetyl-L-leucine] | -0.45 | -0.158 | -0.322 | 0.0999 | -0.425 | -0.357
22 | CO/N=C(\C(=O)N[C@@H]1C(=O)N2C(C(=O)O)=C(C[N+]3(C)CCCC3)CS[C@H]12)c1csc(N)n1 [Cefepime hydrochloride] | -0.483 | -1.02 | -0.176 | -0.327 | -0.47 | -0.504

From the supplement of paper PMC6607015
